Compound activity from PubChem.
The list is not random: actives were taken first. Their share in the collection is about 10%.
KinaseGlo FLuc: Kinase-Glo luciferase inhibition (counter-screen); Q27757; Kinase-Glo luciferase, ATP luminescence, 8 min; Potency, µM (doses to about 38.3 µM), most hits filed as inhibitors; hit rate 0.28% among 200,000; AID 1379; active = well fitted inhibition curve with a large enough effect; inconclusive = small, poorly fitted or top-dose-only effect; also: nearly all actives have a fitted effect of over 60% in size
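Kinase-Glo luciferase light output from ATP and luciferin was measured with 10 uM ATP, within the enzyme's linear range. Buffer: 50 mM imidazole pH 7.2, 50 mM KCl, 7 mM MgCl2, 0.01% Tween 20, 0.05% BSA; luminescence read after 8 min at ambient temperature.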
LMNA splice mod: modulators of lamin A splicing; HeLa LMNA splicing GFP/RFP minigene ratio, 48 h; Potency, µM (titrated, usually from 46.1 µM), actives largely listed as inhibitors; hit rate 0.01% among 200,000; active = well fitted inhibition curve with a large enough effect in the signal ratio, with a control signal flat, not every such curve was filed as active; inconclusive = small, poorly fitted or top-dose-only effect, or effect the other way, or a change in a side signal; the % refers to the signal ratio
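S3 HeLa stable clones carrying a lamin A-EGFP splicing minigene plus DsRed2 were seeded at 600 cells/well in Opti-MEM with 2% FBS, pin-dosed and incubated 48 h at 37°C. Acumen cytometry (488 nm) gave the GFP/RFP total-intensity ratio.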
PNC assembly inh: inhibitors of perinucleolar compartment assembly. activity change (PNC), negative = inhibition, % at 10 µM. PC3M PTB-GFP, PNC prevalence imaging, 16 h; active compounds read low. hit rate 3.1% among 140,000;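 active = readout at or below -70, meaning at least 70% loss of cells showing the perinucleolar compartment, a nuclear body marking cancer cells; inconclusive = readout between -30 and a set limit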
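Compounds are pinned in duplicate onto adhered PC3M cells stably expressing GFP-tagged PTB and incubated 16 h at 37 C. Cells are then fixed, nuclei stained with Hoechst, and PNC-positive cells counted.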
ALDH1A1 inh: inhibitors of human aldehyde dehydrogenase 1A1; hit rate 7.3% among 220,000; Potency, µM (doses to about 75.3 µM), usual class: inhibitors; Purified ALDH1A1, NADH fluorescence, propionaldehyde substrate
HPGD inh: HPGD (human) dehydrogenase inhibition | P15428 | hit rate 4.3% among 150,000 | Potency, µM, usual class: inhibitors | purified HPGD, NADH fluorescence kinetic, PGE2 substrate
Target sequence (P15428 whole entry, looked up): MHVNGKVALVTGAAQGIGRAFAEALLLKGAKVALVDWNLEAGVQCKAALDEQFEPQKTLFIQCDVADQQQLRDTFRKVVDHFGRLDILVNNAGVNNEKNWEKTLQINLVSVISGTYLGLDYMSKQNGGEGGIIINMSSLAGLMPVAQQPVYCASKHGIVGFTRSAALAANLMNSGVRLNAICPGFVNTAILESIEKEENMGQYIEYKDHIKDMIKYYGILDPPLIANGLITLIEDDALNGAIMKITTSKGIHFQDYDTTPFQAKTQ
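NADH formation kinetics: reaction with 30 uM PGE2 and 1 mM NAD+ (final), 20 nM enzyme, Tris-HCl pH 8 with Tween 20, after 15 min compound preincubation at room temperature. Fluorescence change, last versus first of five reads.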
IMPase cell inh: IMPase inhibition in cells; CHO-M1 cells, IP1 accumulation, HTRF TR-FRET ratio; AID 901; inhibition (IP1 accumulation), % at 46.1 µM; 120,000 tested, under 10 active; P97697; active = well fitted curve in the direction sought with a large enough effect in the signal ratio, not every such curve was filed as active; inconclusive = small, poorly fitted or top-dose-only effect, or a change in a side signal; inactive = no such curve, though single readings can be large or run the other way; the % refers to the signal ratio;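 also: cells stimulated with carbachol in lithium chloride buffer; higher means more IMPase inhibition seen as more IP1 and lower FRET ratio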
Target sequence (P97697 whole entry, looked up): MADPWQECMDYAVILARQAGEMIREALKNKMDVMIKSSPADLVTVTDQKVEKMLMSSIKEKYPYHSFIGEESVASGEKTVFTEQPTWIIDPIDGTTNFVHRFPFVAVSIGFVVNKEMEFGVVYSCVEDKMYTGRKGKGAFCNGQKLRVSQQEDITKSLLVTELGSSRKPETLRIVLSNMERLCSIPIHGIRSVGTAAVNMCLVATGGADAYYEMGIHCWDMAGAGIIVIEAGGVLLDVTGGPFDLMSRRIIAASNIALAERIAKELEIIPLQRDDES
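Measured: the HTRF emission ratio (665/620 nm) plus the 620 nm donor channel, each fitted to the Hill equation to give AC50. Cells were CHO-M1 given compounds up to 46 uM and a 30 min carbachol stimulation at 37C.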
Hits are given with their value; - = inactive; ? = inconclusive; . = not tested or not shown; [ ] = remark or other dose. Unless noted, calls follow the shape of the dose curve; as a rule, active = well fitted inhibition curve with a large enough effect (not every such curve was filed as active); inconclusive = small, poorly fitted or top-dose-only effect, or another doubt; inactive = no such curve, though single readings can be large or run the other way.

SMILES	KinaseGlo FLuc	LMNA splice mod	PNC assembly inh	ALDH1A1 inh	HPGD inh	IMPase cell inh
Cc1cccn2c(=O)c(/C=C(\C#N)C(=O)NCc3ccco3)c(N3CCCCC3)nc12	-	-	-	14µM	32µM	-
Cc1ccc(NC(=O)c2cccc(Cl)c2)nc1	11µM	-	?	?	-	-
CCOC(=O)NC1(Nc2ccc(Cl)cn2)Oc2ccccc2O1	-	?	-	13µM	-	-
CCc1cc(-c2n[nH]c(=S)n2C(C)c2ccccc2)cs1 (stereo not given)	-	?	-	0.562µM	15.8µM	-
CCOc1cccc(C(=O)NC2CCCCC2)c1	-	-	?	-	28µM	?
Cc1ccccc1-c1ccc2ncnc(NCCN3CCOCC3)c2c1	.	-	.	?	.	.
CCC(=O)O[C@H]1C(O[C@@H]2C(C)[C@H](O[C@H]3C[C@@](C)(OC)C(O)C(C)O3)C(C)C(=O)OC(CC)[C@@](C)(O)C(O)[C@H](C)C(=O)C(C)C[C@]2(C)O)OC(C)CC1N(C)C (stereo not given in full)	-	.	.	-	?	.
Cc1noc(C)c1CSCC(=O)N1CCN(c2ccc([N+](=O)[O-])cc2)CC1	-	?	-	22µM	-	-
O=C(CSc1ccccn1)Nc1ccc2c(c1)C(=O)c1ccccc1C2=O	-	-	-	25.1µM	-	.
COC1=NS(=O)(=O)c2ccccc21	-	-	?	-	-	.
COc1ccc(CN(CC2CCCO2)C(=O)c2cc3sccc3n2C)c(OC)c1 (stereo not given)	-	.	.	11µM	.	.
N#Cc1ccc(CN2CC[C@@]3(CCCN(C(=O)c4ccncc4)C3)C2)cc1	-	.	.	-	-	.
Cc1cc(NC(=O)CCC(=O)N(CC(=O)NCC2CCCO2)c2ccc3c(c2)OCCO3)no1 (stereo not given)	-	-	-	-	-	.
Cc1nn(-c2ccc(Cl)c(Cl)c2)c(=O)c2ccccc12	-	-	-	-	-	-
COc1ccc(-n2c(SCC(=O)NCc3ccco3)nc3c([nH]c4ccccc43)c2=O)cc1	-	-	-108.4	-	-	-
O=C(CCSc1nc(-c2ccco2)cc(C(F)(F)F)n1)N1CCCc2ccccc21	-	-	?	18µM	?	-
O=C(NCc1cccs1)c1ccc(S(=O)(=O)N2CCCCC2)cc1	-	-	.	-	.	.
C/C=C/C=C/C(=O)Nc1nccs1	-	-	-116	-	-	.
Cc1ccc(S(=O)(=O)C(CNC(=O)COc2ccccc2)c2cccs2)cc1 (stereo not given)	.	-	.	.	.	.
COc1cccc(CNC(=O)CSc2nc3ccccc3nc2Cc2ccc(C)cc2)c1OC	.	-	.	.	.	.
O=C(CSc1ccccn1)c1ccc(F)cc1	-	-	?	?	25.1µM	-
COc1cc(/C=N/n2c(C)n[nH]c2=S)ccc1OCc1ccc(F)cc1	-	-	-	?	2.82µM	.
COc1ccc2c(c1)C(=O)[C@H](OC(=O)NS(=O)(=O)c1ccc(C)cc1)[C@@H](c1ccc(OC)c(Br)c1)O2	-	.	.	?	-	.
O=C(NNC(=S)Nc1ccc(Cl)c(Cl)c1)c1ccccn1	-	.	.	3.2µM	.	.
O=C(CNC(=O)c1ccco1)NCC(=O)OC(C(=O)c1ccccc1)c1ccc(Cl)cc1 (stereo not given)	-	-	-100	?	-	-
SMILES	KinaseGlo FLuc	LMNA splice mod	PNC assembly inh	ALDH1A1 inh	HPGD inh	IMPase cell inh
O=C1NC(=O)C(=C2CCCCCC2)S1	-	-	-105	-	?	.
CCOC(=O)c1cccc(NC(=O)/C=C/c2cccc([N+](=O)[O-])c2)c1	-	-	-	-	-	-
C=CCn1c(=S)[nH]c2scc(-c3ccc(C)o3)c2c1=O	-	-	.	?	.	.
O=C(O)c1nnsc1COCc1ccccc1	-[7.66 µM]	.	.	-[13.5 µM]	-	.
CCN(CC)S(=O)(=O)c1ccc2c(c1)N(CC(=O)NCCc1ccc(OC)c(OC)c1)C(=O)CO2	.	-	.	.	.	.
CN1CCC(=NNC(=O)CSCc2ccccc2)CC1	-	-	-	25µM	-	-
Oc1csc(Cc2nc(-c3ccc(-c4ccccc4)cc3)cs2)n1	-	-	-	?	-	-
CCNc1ncc2nc(-c3ccccc3)c(=O)n(Cc3ccc(F)cc3)c2n1	-	.	.	?	?	.
CC1CCCN(C(=O)CSc2nnc(-c3cccnc3)n2C2CCCCC2)C1 (stereo not given)	-	-	-	-	?	-
O=C(NC1CC2CCC1C2)C1COc2ccccc2O1 (stereo not given)	-	-	-86	-	14µM	-
CC(C)OC(=O)[C@@H]1CC[C@H](C)[C@@H](CCCCO)O1	-	.	.	-	-	.
C/[N+]([O-])=C1\Cc2ccccc2C1=O	-	-	-	3.5µM	-	?
CCOc1ccc(-n2nnnc2SCC(=O)N2CCOCC2)cc1	-	-	?	-	-	-
CCCCC/C=C\C/C=C\C/C=C\C/C=C\CCCC(=O)C(F)(F)F	-	.	.	20µM	-	.
O=C(Nc1ccc(Cl)cc1)[C@@H]1[C@@H]2C(=O)N(c3ccc(Cl)cc3Cl)C(=O)[C@@H]2[C@H]2C=CC=NN21	-	-	-	22µM	28µM	-
CC(=O)c1ccc(OCC(C)C)c(CC(C(N)=O)C(N)=O)c1	-	-	-	-	-	-
COc1cccc(/C=N/Nc2ccc(C(=O)O)cc2)c1O	8.91µM	-	.	-	.	.
Cc1ccc(O)c(C2=Nc3ccccc3N=C(c3cccc(F)c3)C2)c1	.	.	.	.	.	-
CCc1ccc(C2c3c(oc4ccc(C)cc4c3=O)C(=O)N2c2nc(C)c(C)s2)cc1 (stereo not given)	.	.	.	.	.	-
O=C(CC1S/C(=N\S(=O)(=O)c2ccccc2)N(c2ccccc2)C1=O)Nc1ccc(F)cc1 (stereo not given)	-	-	-	25µM	-	.
Cc1cc(SCC(=O)OCC(=O)N2CCN(C(=O)c3ccco3)CC2)c(C)cc1Br	-	-	-	32µM	-	-
COc1cc(/C=N/NC(=O)c2sc(N)c(C#N)c2C)cc(Br)c1O	-	?	-	13µM	-	-
CC(C)C(=O)N1CCN(c2ccc([N+](=O)[O-])cc2Cl)CC1	-	?	-	14.1µM	-	.
COC(=O)[C@H]1C[C@@H]2CC[C@@H](O)C[C@@H]2N1Cc1c(F)cccc1Cl	-	.	.	-	-	.
O=C(c1cc(C(F)(F)F)cc(C(F)(F)F)c1)N1CCC2(CC1)CN(c1ncccn1)C2	-	.	.	-	-	.
O=C1/C(=C/c2cccnc2)CCC/C1=C\c1cccnc1	-	?	-	-	-	.
COc1ccccc1/C=c1\sc2nc(-c3ccccc3OC)nn2c1=O	-	-	-	-	-	-
COC(=O)c1c(-c2cccs2)csc1NC(=O)c1ccc(C(C)(C)C)cc1	.	-	.	.	.	.
